# High-throughput results as filed in PubChem.
# DRD3 antagonist: antagonists of human D3 dopamine receptor; P35462; D3R cells, DiscoveRx beta-arrestin luminescence, antagonist mode; hits give low values; max response, negative = inhibition, %; 2.5% of 360,000 active; in the data active = max response below about -50%; inconclusive = no clear call, values can overlap the other calls; note: % is set by controls: 0 for no effect and ±100 for the full control effect
# Target sequence (P35462 whole entry, looked up): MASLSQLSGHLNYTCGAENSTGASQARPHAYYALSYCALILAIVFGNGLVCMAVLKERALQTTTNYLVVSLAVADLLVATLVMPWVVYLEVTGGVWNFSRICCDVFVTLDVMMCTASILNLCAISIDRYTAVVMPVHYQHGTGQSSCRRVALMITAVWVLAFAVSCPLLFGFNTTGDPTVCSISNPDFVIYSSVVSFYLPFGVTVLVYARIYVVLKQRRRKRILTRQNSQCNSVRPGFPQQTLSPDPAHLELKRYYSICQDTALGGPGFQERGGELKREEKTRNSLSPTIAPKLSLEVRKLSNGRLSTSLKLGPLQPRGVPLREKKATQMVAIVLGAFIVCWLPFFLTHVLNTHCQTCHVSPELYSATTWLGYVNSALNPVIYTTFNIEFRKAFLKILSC
#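 Cells expressing the human receptor were seeded at 1500 cells/well, incubated overnight at 37 degrees C in 5% CO2, then exposed to library compounds with dopamine controls for 90 minutes at 37 degrees C before luminescent detection.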
# TRPML1 ag: activates the human TRPML1 channel; activation, % (test concentration not listed); Q9GZU1; TRPML1-expressing cells, Ca2+ dye fluorescence, FDSS; 0.12% of 410,000 active; AID 624414; in the data active = activation above about 50%; inconclusive = mostly about 30% to 49%; note: 0% is about no effect
#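 Cells: TRPML1-DL, 1X Tet inducer, ~16 h at 37 degrees C/5% CO2. Dye: ABD Ca8 no-wash + quencher, 45-90 min RT. Read: 10 s baseline, compound add, 110 s agonist phase; 54-4 EC80 (4uM final), 110 s antagonist phase.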
# TRPML1 blocker: inhibitors of human TRPML1 channel. AID 624415. TRPML1-inducible cells, Ca2+ dye fluorescence, FDSS; hits give low values; inhibition of EC80 agonist-evoked calcium signal. Q9GZU1. activity change, negative = inhibition, % (no concentration beside the values). 0.02% of 390,000 active; in the data active = activity change below about -50%; inconclusive = between about -30% and that limit;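 note: stimulus is agonist 54-4 at its EC80 concentration; % is set by controls: 0 for no effect and ±100 for the full control effect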
#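 Tet-induced TRPML1-DL cells loaded with Ca8 no-wash calcium dye were read kinetically on FDSS. Compound addition was followed by EC80 agonist 54-4 (4 uM final); inhibition was read over 110 s.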
# DRD3 agonist: activates the human D3 dopamine receptor | 0.58% of 410,000 active | AID 652048 | P35462 | D3R DiscoveRx beta-arrestin cells, luminescence, 90 min | max activation, %; in the data active = max activation above about 30%; note: 0% is about no effect
#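 Cells at 1500/well, incubated overnight, then treated with pinned compounds (dopamine as control) for 90 min at 37 degrees C. DiscoveRx reagent added for 30 - 60 minutes at room temperature; luminescence read.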
# The depositor's hits bear a star; ? = inconclusive; · = no result shown; ! = not confirmed by another sample. Rows were chosen to be rich in hits. Some 2.9% of all compounds tested hit in one or more screens of this group.
SMILES,DRD3 antagonist,TRPML1 ag,TRPML1 blocker,DRD3 agonist
CCOC(=O)C1CCN(Cc2cccc(OC)c2)CC1,-23,0,-9,-14
CC(=O)Nc1cccc(NC(=O)c2c(-c3ccccc3)c(-c3ccccc3)nn(C)c2=O)c1,·,1,0,0
CC1CCCN(CCCNC(=O)c2nn(C)c3c2CSc2ccccc2-3)C1 (stereo not given),-66*,0,-8,-17
O=[N+]([O-])c1ccc(S(=O)(=O)c2ccccc2)nc1,-151*,1,7,-5
Cc1cc(S(=O)(=O)c2ccc([N+](=O)[O-])cn2)ccc1Br,-73*,0,-2,-47
O=S(=O)(c1ccc2[nH]c3c(c2c1)CCCCC3)N1CCN(c2cccc(Cl)c2)CC1,·,0,-12,-17
CCOC(=O)CCN(c1ccccc1)S(=O)(=O)c1cc(-c2cc(C)no2)ccc1C,·,1,9,-2
Cc1cc(OCCOCC[N+](C)(C)Cc2ccccc2)ccc1C(C)(C)CC(C)(C)C,·,·,·,-21
COc1cc(OC)c(OC)cc1/C=C/c1nc2ccccc2o1,·,-1,·,·
COc1cccc(NC(=O)c2csc3c2CCCCC3)c1,·,0,11,44*
CCCC[C@H]1CCCO[C@@](C(=O)NCc2ccc(C)o2)(C(F)(F)F)C1,·,0,27,·
Oc1ccc(N2CCN(Cc3cc4c(cc3Br)OCCO4)CC2)cc1,-86*,1,3,-17
CCS(=O)(=O)c1ccc(N=Nc2ccc(O)c3ncccc23)c(OC)c1,?,0,18,-2
CN(C)CCCC(=O)c1ccc2c(c1)OCO2,0,1,-6,-17
CC(=O)NCCNc1nc(NCc2cccs2)nc2ccsc12,0,6,·,1
CN1CCC(=C2c3ccccc3CCc3cccnc32)CC1,·,·,·,-25
O=[N+]([O-])c1cc(O)c2ncccc2c1,-58*,0,-10,-16
CO[C@@]1(NC(=O)CSC[C@@H](N)C(=O)O)C(=O)N2C(C(=O)O)=C(CSc3nnnn3C)CS[C@@H]21,·,·,·,-26
Cc1nnc(N2C(=O)C(O)=C(C(=O)c3ccco3)C2c2ccc(C(C)(C)C)cc2)s1 (stereo not given),-83*,3,6,-18
COc1cccc(C2NC(c3cccc(OC)c3O)C(C)C(=O)C2C)c1O (stereo not given),13,0,6,30*
CC(C)(CN1CCNCC1)NS(=O)(=O)c1ccc(Cl)cc1,-95*,0,7,-23
Cc1ccc(OCCCN2CCCC2)c(C)c1,-52*,0,10,-10
O=C(NCCCNCc1ccccc1)/C(=N\O)c1ccccc1,-19,1,3,-4
Cc1[nH]c2ccccc2c(=O)c1CN(C)Cc1ccccc1,-63*,0,9,-3
Clc1ccc(-c2csc3ncnc(Sc4nnnn4-c4ccccc4)c23)cc1,·,0,·,·
SMILES,DRD3 antagonist,TRPML1 ag,TRPML1 blocker,DRD3 agonist
O=C1CCCN1c1cc(Cl)cc(Cl)c1,-55*,0,-3,-24
N#Cc1nc(-c2cccs2)oc1N1CCN(Cc2ccccc2)CC1,-75*,0,3,-43
O=C(Oc1c(CN2CCOCC2)cc(Cl)c2cccnc12)c1cccs1,-63*,-1,-5,-19
Cc1ccc2[nH]c3c(=O)n(CC(=O)Nc4ccccc4N4CCN(C)CC4)ncc3c2c1,-55*,0,42,-18
CCCNC(=O)C1CC(c2ccc(C(F)(F)F)cc2)=NO1 (stereo not given),-14,-1,-4,38*
C/C=C/c1ccc(OCCCCOc2c(OC)cccc2OC)c(OC)c1,12,0,1,-7
CC1CCN(S(=O)(=O)c2ccc(NC(=O)CN3CCN(c4ccccc4)CC3)cc2)CC1,12,-1,22,110*
CCOC(=O)C1CCCN(CCC(=O)Nc2ccc3c(c2)CCC3)C1 (stereo not given),-56*,0,9,-35
COc1ccc(CCNC(=O)CCc2cn(Cc3ccc(C)cc3)c3ccccc23)c(OC)c1OC,·,1,28,-18
COc1ccc(N2CCN(CCCNC(=O)c3cnn(-c4ccc(F)cc4)c3-n3cccc3)CC2)cc1,·,2,2,-9
Cc1nn(-c2ccccc2)c2sc(C(=O)NC3CCCCC3)cc12,2,0,2,-10
CCOC(=O)CSC1=C(C#N)C(=O)NC(c2ccc(OC)cc2)S1 (stereo not given),-58*,0,10,-4
Cn1cc(S(=O)(=O)N2CCOCC2)cc1C(=O)Nc1ccc(Cl)c(C(F)(F)F)c1,·,0,15,1
COc1ccc(CCNC(=O)c2c(O)c3ccccc3n(C)c2=O)cc1,6,3,2,37*
COc1cc(OC)cc(-c2sc3ccc(OC)cc3c2C#CCO)c1,2,0,12,40*
COc1cccc(C(=O)Oc2c(CN3CCOCC3)cc(Cl)c3cccnc23)c1,-8,-1,-6,-23
Cc1ccc(C(=O)N2c3nc(-c4ccco4)nn3C3(CCCCC3)[C@@H]3CCCC[C@@H]32)cc1,·,2,0,9
O=C1C(=Cc2ccccn2)CCc2ccccc21,-67*,-1,7,-15
O=C(COc1cccc2ccccc12)NNC(=O)Nc1ccccc1,?,0,10,-26
OC(c1ccccc1)(c1ccccc1)C1CCN(CCCOc2ccc(F)cc2)CC1,-95*,6,·,-14
Cc1c(C(=O)NC(C)CN2CCCCC2)oc2ccccc12 (stereo not given),-77*,1,1,-54
O=C(c1ccc2c(c1)OCO2)C1CCCN(Cc2ccccc2OC(F)F)C1 (stereo not given),-63*,2,4,-16
CCn1c(SCC(=O)c2ccc(Cl)cc2)nnc1-c1ccoc1C,-61*,0,2,-9
COc1cc(NC(=O)C2CC(=O)NC3=C2C(=O)CCC3)c(OC)cc1Cl (stereo not given),-16,0,-9,39*
COc1ccc(-n2nc(C(=O)c3cccs3)cc(-c3nc4ccccc4[nH]3)c2=N)cc1,-56*,0,-15,-6
SMILES,DRD3 antagonist,TRPML1 ag,TRPML1 blocker,DRD3 agonist
Nc1nc(NCc2ccc(Cl)c(Cl)c2)c2[nH]cnc2n1,·,-1,·,·
COc1ccc(C(=O)Nc2cc3c(cc2N2CCCCC2)n(C)c(=O)n3C)cc1OC,24,-1,-15,32*
COC(=O)c1cc(Cl)c(NC(=O)C(C)C)cc1OC,5,0,8,-1
O=S(=O)(c1ccc(Br)cc1Cl)N1CCN(CCO)CC1,-8,0,12,-11
Cc1cc(Br)ccc1NC(=O)CNC(=O)Cn1ncc(Cl)c(Cl)c1=O,-83*,0,-10,-15
CC(=O)N1CCN(C(=O)c2oc3ccccc3c2C)CC1,-11,0,9,-3
Cc1cc(C)cc(NC(=O)/C=C/c2ccc([N+](=O)[O-])s2)c1,-1,0,0,-2
CCCc1nnc(SCC(=O)N2CCCCC2C)n1CC1CCCO1 (stereo not given),-65*,-1,-15,2
COc1ccc(OCC(=O)Nc2ccc3c(c2)nc(CCN2CCC(C)CC2)n3C)cc1,?,0,-15,-5
